Experimental data reported in PubChem BioAssay AID504577 (NMMLSC, 2011).
The campaign covered roughly 350,000 compounds. About 1,300 (0.37%) were called active. Rule as the data show it: active = response mostly above about 7.3% (no sharp cut-off); inactive = mostly below about 5.4%. Only a selection was taken, and actives are over-represented in it overall.

test: regulators of yeast V-ATPase proton pumping, primary screen, pHLuorin cytosolic pH fluorescence (AID 504577); settings: S. cerevisiae, at 10 µM, active compounds read high

response, active:
Cc1cc(=O)c2ccc(NC(=O)c3ccccc3)cc2[nH]1 8.54%, CC1=NOC(=O)/C1=C\c1ccccc1 17.2%, O=C(COc1cc2oc(=O)c3c(c2cc1Cl)CCC3)NCCCN1CCOCC1 9.9%, COc1ccc(/C=N/NC(=O)c2cccc(C(F)(F)F)c2)cc1 13.1%, CC1CCCCN1S(=O)(=O)c1ccc(C(=O)Nc2nnc(-c3cccs3)o2)cc1 (centres undefined) 11.2%, CCc1ccc(CNC(=O)CCc2nc(-c3cccs3)no2)cc1 10.8%, O=C1Oc2ccccc2C(=O)/C1=C/c1ccccc1O 15.2%, CCCc1cc(=O)[nH]c(SCc2ccc(C#N)cc2)n1 11.9%, COc1cc2c(cc1/C=C1/NC(=O)N(c3ccccc3)C1=O)OCO2 11.3%, CC(C)CCN1C(=O)c2ccc(C(=O)Nc3cccc(S(N)(=O)=O)c3)cc2C1=O 14.3%, O=C1C=C(c2ccc(Cl)cc2)C(=O)N1Nc1ccccc1 11.6%, CNC(=O)c1csc(Cc2c(Cl)sc3ccc(Cl)cc23)n1 12.4%, CC1=NN(c2ccc(Cl)c(C(=O)O)c2)C(=O)/C1=C/c1ccc(-c2ccccc2[N+](=O)[O-])o1 240%, OC(COc1cccc2ccccc12)CN1CCN(c2ccccn2)CC1 (centres undefined) 16.7%, CCOC(=O)N1CCN(CC(=O)n2c(C)c(C)c3ccccc32)CC1 12.8%, COc1ccc2nc(N3CCN(C(=O)c4ccc([N+](=O)[O-])o4)CC3)sc2c1 27.1%, O=C(NC1CCN(Cc2ccccc2)CC1)c1cc(Br)c(Br)[nH]1 10.4%, COc1cc(CN2CCCC(C(=O)c3ccc(SC)cc3)C2)cc(Cl)c1O (centres undefined) 13.8%, CCOc1ccc(CCNC(=O)C2=C(C)C(=O)OC23CCC(C)CC3)cc1OCC (centres undefined) 11.3%, COc1ccc(C2/C=C\CN(S(=O)(=O)c3cccs3)CC(=O)N2Cc2ccc(F)cc2)cc1 (centres undefined) 15%

response, inactive:
CCOC(=O)N1CCN(C(=O)Cn2cnc3ccccc3c2=O)CC1 1.97%, CCOC(=O)CNC(=O)CSc1nc2cccnc2n1CC 4.49%, CCOC(=O)CC1COCCN1C(=O)c1cc(COc2ccc(F)c(F)c2)on1 (centres undefined) 0.12%, COC(=O)Nc1ccc(S(=O)(=O)N2CCN(CCN3C(=O)C4C5C=CC(C5)C4C3=O)CC2)cc1 (centres undefined) 1.48%, CCOC(=O)/C(C#N)=C/c1ccc(N2CCN(Cc3ccccc3)CC2)cc1 5.08%, CCOC(=O)C1CCN(C(=O)Nc2ccc(Cl)cc2)CC1 0.2%, CC(C)[C@@H](C(=O)O)N(Cc1cccc(CN([C@H](C(=O)O)C(C)C)S(C)(=O)=O)c1)S(C)(=O)=O 2.56%, COC(=O)c1c(NC(=O)CN2CCN(S(=O)(=O)c3ccccc3[N+](=O)[O-])CC2)sc2c1CCC(C)C2 (centres undefined) -0.77%, Cc1ccc(S(=O)(=O)Nc2ccc3c(c2)C(=O)N([C@H](C)CO)C[C@@H](C)[C@@H](CN(C)C(=O)Nc2cccc4ccccc24)O3)cc1 -0.92%, COc1ccc(NC(=O)CSc2ncnc3[nH]ncc23)cc1 8.67%, Cc1ccc2nc(SCC(=O)NC3CCCC3)[nH]c2c1 1.94%, COC(=O)Nc1ccc(S(=O)(=O)Nc2cc(OC)nc(OC)n2)cc1 4.02%, CC(NC(=O)C1CCCN(S(=O)(=O)c2ccc(-n3cnnn3)cc2)C1)c1ccc(F)cc1 (centres undefined) 0.08%, Nn1c(SCc2ccccc2)nnc1C1CCCCC1 -2.46%, O=C(Nc1ccncc1)c1ccccc1[N+](=O)[O-] 1.22%, C#CCN(C[C@@H]1[C@@H](OC(=O)NC2CC2)[C@@H](OC(=O)NC2CC2)Cn2c(=O)ccc(=O)n21)S(=O)(=O)c1ccc(C)cc1 -0.61%, Cc1cc(=O)n2nc(N3CCCC3C(=O)NCCCN3CC(C)CC(C)C3)sc2n1 (centres undefined) -2.96%, COc1ccc(S(=O)(=O)N2CCOC23CCN(S(=O)(=O)c2ccc([N+](=O)[O-])cc2)CC3)cc1 1.58%, OCC(O)CN(c1ccccc1)c1ccccc1 (centres undefined) 1.73%, Cc1cccc(C(=O)Nc2ccc3c(c2)C(=O)N(CC(C)C)C3=O)c1 -0.72%, Nc1nc(O)c(CC(=O)O)s1 4.17%, Cc1ccc(C2=NN(C)c3nc4ccccc4n3C2)cc1 0.17%, c1ccc(CNc2ncnc3[nH]ncc23)cc1 -0.7%, Nc1cc(N)nc(SCC(=O)Nc2cccc(S(=O)(=O)N3CCCCC3)c2)n1 5.46%, O=C(CSc1ccccc1)Nc1cccc(S(=O)(=O)N2CCOCC2)c1 0.62%, CC1(C)COC(c2cccn2Cc2ccccc2Cl)=N1 -1.9%, COc1ccc(S(=O)(=O)N2CCC(C(=O)OCC(=O)c3ccccc3)CC2)cc1[N+](=O)[O-] -4.5%, COC(=O)c1c(NC(=O)COc2ccc(Cl)cc2Cl)sc2c1CC(C)(C)NC2(C)C 4.61%, COc1cccc(OC)c1C(=O)N1CCN(Cc2ccccc2F)CC1 0.6%, CCCC[C@@H]1CN=C(N)N1CCc1cccc(F)c1 0.99%, Cc1ccc(S(=O)(=O)N(C)c2ccc(OCC(=O)NC3=NCCS3)cc2)cc1 -1.26%, CCOc1ccccc1NC(=O)C1CCN(S(=O)(=O)c2c(C)nn(C)c2C)CC1 -3.78%, CNC(=O)c1csc(-c2ccccc2)n1 -0.68%, O=C(C[C@@H]1C/C=C\CCC(=O)OC[C@@H]2CCCN2C1=O)NCCO -3.85%, CCOC(=O)c1c(-c2ccc(-c3ccccc3)cc2)csc1NC(=O)CCC(=O)O -1.32%, COc1ccccc1CNC(=O)COC(=O)c1cccs1 -4.49%, Cc1ccccc1NC(=O)N1CCCC1C(=O)NCc1ccccc1 (centres undefined) -1.65%, Cc1cccc2c1cnn2C(=O)CCC(=O)NC1CCCCC1 -0.13%, CCOc1ccc(C(=O)CCC(=O)Nc2ccncc2)cc1 1.62%, COc1ccc(N2C(=O)C(CC(=O)Nc3ccccc3)N(Cc3ccc(OC)c(OC)c3)C2=O)cc1 (centres undefined) 0.01%, CCN(CC(=O)Nc1c(F)cccc1F)C(=O)c1ccc(-c2ccc(C(C)=O)cc2)o1 0.89%, CN(C)S(=O)(=O)c1cc(C(=O)Nc2ccn(C)n2)c(Cl)cc1Cl -0.21%, CCC(C)NC(=O)c1ccc(NC(=O)CC2SC(N3CCCCC3)=NC2=O)cc1 (centres undefined) 1.4%, CCc1nnc(NC(=O)c2cccc(S(=O)(=O)N(C)c3ccc(OC)cc3)c2)s1 3.85%, OC(COc1ccccc1)CN1CCN(c2cccc(Cl)c2)CC1 (centres undefined) -2.02%, COc1ccc(N2CCN(C(=O)CCNC(=O)c3ccc(Br)cc3)CC2)cc1 -3.69%, O=C(O)CC12CC3CC(C1)CC(n1ncc(NCc4ccc(F)cc4)c(Cl)c1=O)(C3)C2 1.78%, COc1ccc(NC(=O)CCC(=O)Nc2nnc(C3CCCCC3)s2)cc1 -2.38%, COc1ccc(OC)c(CNC(=O)CCc2nc(-c3cccs3)no2)c1 -0.51%, O=C(CNC(=O)c1cc(S(=O)(=O)N2CCOCC2)ccc1N1CCCC1)Nc1ccc(F)c(F)c1 -1.89%, CCOc1ccc(CCNC(=O)Nc2ccccc2)cc1OCC -3.89%, COc1cc(/C=C2/C(=O)ON=C2C)ccc1OCc1ccccc1F 2.69%, C#CCOc1ccccc1/C=C1/C(=O)ON=C1C 3.98%, CSCc1nnc(NC(=O)c2ccc(S(=O)(=O)N3CCCCC3C)cc2)o1 (centres undefined) -2.27%, COc1cc(NC(=O)CSc2nnc3ccc(-c4ccncc4)nn23)cc(OC)c1 -1.89%, C/C(=C/C(=O)N1CCN(C)CC1)C(=O)O -2.99%, CCSCc1nc(N)nc(NCCc2ccccc2)n1 -0.9%, C/C(CC(=O)N1CCN(C=O)CC1)=N\NC(=O)c1ccc(Br)cc1 1.52%, Cc1nccc(-c2ccc(-n3c(C)ccc3C)cc2)n1 -1.42%, COc1ccc(/C=C2/C(=O)N(c3ccccc3)N=C2C)c(OC)c1 -0.07%, CC(=O)Nc1c2c(nn1-c1ccc(C)cc1C)CS(=O)C2 (centres undefined) -4.1%, Cc1sc2ncnc(N3CCC(C(=O)Nc4nc5ccc(Cl)cc5s4)CC3)c2c1C 0.27%, O=C(O)CCc1cccnc1 -0.98%, O=C(CNC(=O)c1ccccc1Br)NNC(=O)c1cccs1 -0.51%, CC(C)(C)OC(=O)N1CCC(C(=O)NNC(=O)c2ccc(Cl)cc2Cl)CC1 1.22%, COCCNc1nc2nonc2nc1N(C)Cc1ccc(C)cc1 -1.45%, CCCCNC(=O)c1c[nH]c2ccc(S(=O)(=O)Nc3ccc(OCC)cc3)cc2c1=O -0.54%, c1ccc(-c2nnc3n2NC(c2ccc4c(c2)OCO4)S3)cc1 (centres undefined) -3.32%, C=CCOC(=O)N1CCC2CC1c1cc(-c3ccc(OC)cc3)ccc12 (centres undefined) -1.16%, COc1ccc(/C=N/NC(=O)Cn2cc(C(F)(F)F)ccc2=O)cc1 -4.67%, Cc1ccc(S(=O)(=O)N2CCN(Cc3cccc(C)c3O)CC2)cc1 7.86%, COC(=O)c1ccccc1NC(=O)CSc1nc2c(c(=O)[nH]1)CCC2 13.5%, COc1ccc(C2/C=C\CN(CC(C)C)CC(=O)N2Cc2ccc(F)cc2)cc1 (centres undefined) -1.81%, COc1ccc2c(CN3CCN(S(=O)(=O)c4cccs4)CC3)cc(=O)oc2c1 1.14%
